Compound activity: PubChem, National Center for Advancing Translational Sciences (NCATS)
Sampled rows, rich in hits. Any-hit rate of the full collection: about 8%.
SW480 rerep: A quantitative high throughput screen for small molecules that induce DNA re-replication in SW480 colon adenocarcinoma cells; SW480 DNA re-replication, Hoechst DNA content imaging, 48 h; Potency, µM (doses to about 46.1 µM), for inactives: top-dose re-replication activation, hits mostly activators; 340,000 tested, 1.8% active; AID 624297, 2012; note: % of control where 0% means no effect; nearly all actives have a fitted effect of over 55% in size
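Per well, 250 cells were exposed to pinned compound for 48 hr. Nuclear DNA was visualised with Hoechst (40 min, 37 C) and total object intensity recorded by fluorescence scanning.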
KB-V1 cytotox: qHTS assay for MDR1-selective chemotherapeutics: Primary screen using the drug-selected MDR subline cells KB-V1; 400,000 tested, 3.4% active; KB-V1 MDR cells viability, CellTiter-Glo, 72 h; Potency, µM (highest dose often 46.1 µM), most hits filed as cytotoxic; note: % is set by controls: 0 for no effect and ±100 for the full control effect; nearly all actives have a fitted effect of over 60% in size
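KB-V1 cells (P-gp-expressing MDR subline of KB-3-1) in phenol-red-free DMEM with 10% FBS were exposed to library compounds over a concentration series for 72 h at 37 degrees C. Viability read by CellTiter-Glo luminescence; concentration-effect curves fitted after normalization.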
HT1080NT lethal: qHTS for induction of synthetic lethality in tumor cells producing 2HG: qHTS for the HT-1080-NT fibrosarcoma cell line; HT-1080-NT fibrosarcoma viability, CellTiter-Glo ATP luminescence, 48 h; Potency, µM (series often up to 46.1 µM), for the others: top-dose activity, negative = less viability, hits mostly cytotoxic; 360,000 tested, 1.6% active; AID 686970, 2013;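 note: NT is the 2HG producing partner of a matched IDH1 knockdown line; 0% = DMSO-treated cells and -100% = media-only wells without cells; nearly all actives have a fitted effect of over 55% in size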
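HT-1080-NT; 750 cells/well; 5% FBS RPMI; 48 h compound, 37 degrees C; CellTiter-Glo luminescence; curve fitting and curve-class assignment.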
KB-3-1 tox: qHTS assay for MDR1-selective chemotherapeutics: Primary screen using the parental adenocarcinoma cell KB-3-1 | 400,000 tested, 1.4% active | KB-3-1 viability, CellTiter-Glo ATP luminescence, 72 h | Potency, µM (titrated, usually from 46.1 µM), most hits filed as cytotoxic; note: % is set by controls: 0 for no effect and ±100 for the full control effect; nearly all actives have a fitted effect of over 60% in size
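Using CellTiter-Glo luminescence, growth of non-resistant KB-3-1 adenocarcinoma cells is assessed 72 h after pin-tool compound addition at 37 °C. Normalized responses across the concentration series yield fitted curves.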
HT1080 IDH1KD tx: qHTS for induction of synthetic lethality in tumor cells producing 2HG: qHTS for the HT-1080-IDH1KD cell line | HT-1080 IDH1 knockdown viability, ATP luminescence, 48 h | Potency, µM (top dose mostly 46.1 µM), for the others: at the highest dose activity, negative = toxicity, actives largely listed as cytotoxic | 360,000 tested, 2% active;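 note: 0% = DMSO wells and -100% = cell-free medium wells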
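% activity derives from luminescence (CellTiter-Glo), normalised to DMSO and no-cell wells. HT-1080-IDH1KD cells, 750/well, had 48 h compound exposure at 37 °C.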
MCF10A rerep: A quantitative high throughput screen for small molecules that induce DNA re-replication in MCF 10a normal breast cells; Potency, µM (highest dose often 46.1 µM), without a hit: at the highest dose activity, positive = re-replication, most hits filed as activators; 350,000 tested, 2.9% active; AID 624296, 2012; MCF 10A DNA re-replication, Hoechst nuclear intensity, 48 h; note: % of control where 0% means no effect; nearly all actives have a fitted effect of over 50% in size
* = called active by the depositor; i = inactive; u = inconclusive; x = not tested or not shown; [ ] = another dose, or the depositor's remark. Calls come from the whole dose curve; as a rule, active = well fitted curve in the direction sought with a large enough effect; inconclusive = small, poorly fitted or top-dose-only effect, or another doubt; inactive = no such curve, though single readings can be large; an effect the other way counts as inactive or inconclusive. Potency is the fitted concentration of half-maximal effect.

SMILES	SW480 rerep	KB-V1 cytotox	HT1080NT lethal	KB-3-1 tox	HT1080 IDH1KD tx	MCF10A rerep
COCCN(C(=O)CSc1ncc(C(F)(F)F)cc1Cl)c1c(N)n(Cc2ccccc2)c(=O)[nH]c1=O	65.7%	i	5.2%	i	4.8%	-43.8%[9.22 µM]
COC(=O)CSc1nc(C)cc(C(F)(F)F)c1C#N	1.4%	i	0.4%	i	2.5%	-0.2%
CCOc1cccc2sc(N(CCN(C)C)C(=O)/C=C/c3cccs3)nc12	u	i	u	i	u	8.2µM*
COc1cccc(NS(=O)(=O)c2cc3c4c(c2)C(C)C(=O)N4CCC3)c1 (stereo not given)	x	i	x	i	x	x
NNc1ccc2c(C(F)(F)F)cc(C(F)(F)F)nc2n1	10.5%	i	0.5%	u	2.4%	-9.7%
CC(Sc1nnc(CN2CCCC2)n1Cc1ccccc1)C(=O)Nc1ccc(F)cc1 (stereo not given)	-1.2%	i	-17.5%	i	-5.4%	u
CN(C)c1cccc(N2CCN(c3nn4c(=O)c5ccccc5nc4s3)CC2)c1	x	i	x	i	x	x
CCCCN(C)CCNC(=S)Nc1ccc2nc(N3CCN(CC)CC3)cc(C)c2c1	u	i	18.4µM*	i	29.1µM*	u
COc1ccc(C[C@H]2CN3C(=NC[C@@H]3Cc3ccccc3)N2CCNC(=O)CCC2CCCCC2)cc1	u	16.4µM*	u	u	u	u
COc1ccc(CCNC(=O)CCCCn2c(=O)c3ccccc3n(CC(=O)Nc3ccc(C)cc3C)c2=O)cc1OC	x	i	x	i	x	x
CN1Cc2c(N3CCOCC3)nc3sc(C(=O)c4ccc(Br)cc4)c(N)c3c2CC1(C)C	u	u	23.1µM*	u	13µM*	18.4µM*
COCc1ccc(C(=O)N2CCCC(CCC(=O)NCc3ccccc3F)C2)o1 (stereo not given)	11.6µM*	u	14.6µM*	u	u	13µM*
O=C(Nc1cccnc1)c1ccc(COCC(F)(F)F)cc1	-1.5%	u	-14.0%	i	-3.7%	-0.3%
COc1ccc(NC(=O)c2cc(S(=O)(=O)N3CCCCC3)cn2C)cc1Cl	x	i	x	i	x	x
O=C(Nc1ccccc1C(=O)Nc1nnc(C(F)(F)F)s1)c1ccccc1	-56.7%	u	3.26µM*	u	4.61µM*	u
COc1cccc(/C=N/NC(=O)c2ccc(=O)[nH]n2)c1O	3.5%	i	u	i	23.1µM*	10.1%
Cc1ccc(C(=O)NC(=S)Nc2ccc(S(=O)(=O)N3CCN(C)CC3)cc2)cc1	3.0%	23.1µM*	-11.1%	i	-0.2%	9.8%
c1ccc(N/N=C(\Cc2ncc[nH]2)c2ccccc2)cc1	4.7%	u	-18.4%	i	-15.7%	2.0%
Cc1ccc(S(=O)(=O)/N=C2/C=C(C3C(=O)CC(C)(C)CC3=O)C(=O)c3ccccc32)cc1	u	16.4µM*	-13.6%	i	u	u
COc1ccc(CCNC(=O)CCCn2c(=O)c3ccccc3n(CC(=O)Nc3cccc(C)c3)c2=O)cc1OC	x	i	x	i	x	x
Cc1c(C(=O)NCCc2ccccc2)oc2ccccc12	2.1%	i	20.0%	i	16.2%	5.4%
c1ccc(CN=C(NCc2ccccc2)NCc2ccccc2)cc1	u	i	u	u	16.4µM*	u
c1ccc(CN2CCN(C(c3ccccc3)c3ccccc3)CC2)cc1	7.7%	u	-13.8%	i	u	20.6µM*
CC(=O)Nc1cc(O)c2nonc2c1O	x	u	x	2.59µM*	x	x
Cc1cccc(NS(=O)(=O)c2cccc(C(=O)NCC(c3ccc(F)cc3)N3CCOCC3)c2)c1 (stereo not given)	0.9%	20.6µM*	-0.2%	u	-7.2%	10.6%
SMILES	SW480 rerep	KB-V1 cytotox	HT1080NT lethal	KB-3-1 tox	HT1080 IDH1KD tx	MCF10A rerep
CC(Oc1ccc(Cl)cc1Cl)C(=O)Nc1ccc2oc(-c3ccncc3)nc2c1 (stereo not given)	u	i	-4.2%	u	-9.0%	9.2µM*
Cc1ccc(-n2c(N)c(-c3nc4ccccc4n3C)sc2=S)cc1	-1.7%	i	-27.4%	i	-23.0%	16.4%
COc1ccc(C(=O)C[n+]2cn(C(F)F)c3ccccc32)c(F)c1	19.2%	i	20.6µM*	i	u	u
Cc1ccc2nc(C3CCCN3Cc3nc(CCC(C)C)no3)[nH]c2c1 (stereo not given)	-4.0%	6.51µM*	-12.2%	i	-10.8%	-1.1%
CCCCC(=O)NC(=S)Nc1cccc(Cl)c1N1CCCCC1	14.2%	20.6µM*	0.3%	i	-15.5%	u
Cc1ccccc1OCC(O)Cn1c(NCc2ccco2)nc2c1c(=O)n(C)c(=O)n2C (stereo not given)	1.0%	u	-22.5%	i	0.0%	14.8%
CN(c1ccccc1)S(=O)(=O)c1ccc(NC(=O)c2ccc(F)cc2)cc1	9.2%	i	-10.2%	i	-19.5%	u
COC(=O)/C(=C(/F)Sc1cc(C)c(O)c(C)c1)C(F)(F)F	u	i	3.9%[9.24 µM]	u	u	25.9µM*
Cc1cccc(NC(=O)/C(C#N)=C/c2ccco2)c1	x	i	x	i	x	x
COc1ccc(CC(=O)NCC2(N3CCCCC3)CCCCC2)cc1	23.1µM*	i	-2.9%	i	-0.6%	u
COc1ccccc1NC(=O)NNC(=O)c1ccc2ccccc2c1O	3.1%	i	3.1%	i	-10.5%	-0.4%
COc1ccc2nc(C)cc(N/N=C/c3ccccc3)c2c1	16.4µM*	20.6µM*	-3.1%	i	-0.3%	23.1µM*
C=CCn1c(SCC(=O)NC(=O)c2cccc([N+](=O)[O-])c2)nnc1-c1ccccc1F	-5.4%	i	14.3%	i	23.6%	-1.4%
Cc1ccc(NC(=O)CCNS(=O)(=O)c2cc(Br)cnc2N)cc1Cl	6.8%	13µM*	-8.9%	u	-21.0%	18.4µM*
COc1cc(-c2noc(CCCC(=O)NCc3ccccc3)n2)cc(OC)c1OC	-1.1%	6.51µM*	-20.2%	i	u	3.0%
COc1ccc(Br)cc1/C=N/NC(=O)c1nc(-c2ccccc2)n2c1CCCCC2	-0.9%	i	-2.1%	i	-1.3%	-1.0%
Cc1ccc2c(c1)CCCN2C(=O)c1cccs1	u	16.4µM*	-20.8%	i	u	u
